Source: the supplement of paper PMC10849652
The full data set covers some 7,900 targets. This sample favours those with a hit. About 0.6% of all pairs of compound and target were hits. Values without a mark were called inactive.

Legend:
Test in all cases: log2 fold change, soluble protein after heating vs DMSO (PISA); higher = thermal stabilisation; K562 cells, 10 uM, 30 min; active = over 0.2 and 3.5 SD of the protein, either way, in both replicates (recomputed)
IRAK-1-4 Inhibitor I = compound: C1COCCN1CCN2C3=CC=CC=C3N=C2NC(=O)C4=CC(=CC=C4)[N+](=O)[O-] [IRAK-1-4 Inhibitor I]
Summary of the method: (§1)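 Soluble protein was quantified by TMTpro 16plex LC-MS/MS after channel sums were equalised. It was obtained as the supernatant after 21,000xg for 90 min from pooled aliquots of K562 cells (2×10^6 cells/mL, 10 μM compound, 30 min) heated for 3 min across 48°C-58°C and extracted in PBS with 0.5% NP-40 at 4°C. Thermal stability values are relative to control samples and come from duplicates. They are given as log2 fold changes.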

ibrutinib = compound: C=CC(=O)N1CCC[C@@H](n2nc(-c3ccc(Oc4ccccc4)cc3)c3c(N)ncnc32)C1 [ibrutinib]
Summary of the method: as §1

[1] = compound: CC(=O)c1cnc2ccc(-c3cc(Cl)c(O)c(Cl)c3)nc2c1N[C@H]1CC[C@H](CN(C)C)CC1
Summary of the method: as §1

ralimetinib = compound: CC(C)(C)Cn1c(N)nc2ccc(-c3[nH]c(C(C)(C)C)nc3-c3ccc(F)cc3)nc21 [ralimetinib]
Summary of the method: as §1

[2] = compound: CC(C)(O)CC(=O)NCCn1ccc2ncnc(Nc3ccc(Oc4cccc(C(F)(F)F)c4)c(Cl)c3)c21
Summary of the method: as §1

[3] = compound: CC(C)C1=C2N=C(C=C(N2N=C1)NCC3=CC=CC=C3)NCCCCCCN
Summary of the method: as §1

[4] = compound: CC(C)C[C@@H](C=O)NC(=O)[C@H](CC(C)C)NC(=O)[C@H](CC(C)C)NC(=O)OCc1ccccc1
Summary of the method: as §1

pinometostat = compound: CC(C)N(C[C@H]1O[C@@H](n2cnc3c(N)ncnc32)[C@H](O)[C@@H]1O)[C@H]1C[C@@H](CCc2nc3cc(C(C)(C)C)ccc3[nH]2)C1 [pinometostat]
Summary of the method: as §1

[5] = compound: CC1=C(C(CC(=O)N1)C2=CC=C(C=C2)C(F)(F)F)C(=O)NC3=C(C=C4C(=C3)C=NN4)F
Summary of the method: as §1

[6] = compound: CC1=C(C2=C(C=C1)C(=O)C3=CC=CC=C3N2CCCN)C
Summary of the method: as §1

Chain of UniProt Q10472 (Q10472 whole entry, looked up): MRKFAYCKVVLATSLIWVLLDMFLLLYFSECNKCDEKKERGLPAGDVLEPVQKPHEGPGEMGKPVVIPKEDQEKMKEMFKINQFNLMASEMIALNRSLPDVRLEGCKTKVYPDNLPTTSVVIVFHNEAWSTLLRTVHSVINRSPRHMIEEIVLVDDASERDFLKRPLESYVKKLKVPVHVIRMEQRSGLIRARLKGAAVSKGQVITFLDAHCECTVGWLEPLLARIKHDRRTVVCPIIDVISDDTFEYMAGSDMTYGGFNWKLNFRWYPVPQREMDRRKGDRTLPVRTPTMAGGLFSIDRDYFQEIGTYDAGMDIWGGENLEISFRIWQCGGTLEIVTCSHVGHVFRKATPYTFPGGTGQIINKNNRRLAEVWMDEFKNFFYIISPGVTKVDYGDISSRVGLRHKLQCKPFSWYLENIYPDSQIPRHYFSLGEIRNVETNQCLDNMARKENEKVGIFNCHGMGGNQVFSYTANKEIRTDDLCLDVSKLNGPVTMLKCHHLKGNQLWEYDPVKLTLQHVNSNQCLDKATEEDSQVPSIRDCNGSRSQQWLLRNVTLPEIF
Chain of UniProt Q5SSJ5 (Q5SSJ5 whole entry, looked up): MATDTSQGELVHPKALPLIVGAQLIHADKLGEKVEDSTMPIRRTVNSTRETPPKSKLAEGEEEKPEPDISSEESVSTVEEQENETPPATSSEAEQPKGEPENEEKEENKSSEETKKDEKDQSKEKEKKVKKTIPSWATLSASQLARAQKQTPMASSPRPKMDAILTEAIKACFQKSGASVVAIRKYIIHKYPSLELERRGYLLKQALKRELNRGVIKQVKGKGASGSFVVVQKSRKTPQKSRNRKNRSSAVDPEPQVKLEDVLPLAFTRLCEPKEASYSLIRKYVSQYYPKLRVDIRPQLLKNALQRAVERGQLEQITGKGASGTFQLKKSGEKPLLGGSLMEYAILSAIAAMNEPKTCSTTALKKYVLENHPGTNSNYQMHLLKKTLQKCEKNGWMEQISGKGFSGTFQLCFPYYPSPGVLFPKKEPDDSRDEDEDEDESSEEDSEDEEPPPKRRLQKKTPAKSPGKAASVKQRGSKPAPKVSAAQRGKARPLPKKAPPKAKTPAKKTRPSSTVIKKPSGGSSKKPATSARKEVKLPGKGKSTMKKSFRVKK
Chain of UniProt Q7Z4V5 (Q7Z4V5 whole entry, looked up): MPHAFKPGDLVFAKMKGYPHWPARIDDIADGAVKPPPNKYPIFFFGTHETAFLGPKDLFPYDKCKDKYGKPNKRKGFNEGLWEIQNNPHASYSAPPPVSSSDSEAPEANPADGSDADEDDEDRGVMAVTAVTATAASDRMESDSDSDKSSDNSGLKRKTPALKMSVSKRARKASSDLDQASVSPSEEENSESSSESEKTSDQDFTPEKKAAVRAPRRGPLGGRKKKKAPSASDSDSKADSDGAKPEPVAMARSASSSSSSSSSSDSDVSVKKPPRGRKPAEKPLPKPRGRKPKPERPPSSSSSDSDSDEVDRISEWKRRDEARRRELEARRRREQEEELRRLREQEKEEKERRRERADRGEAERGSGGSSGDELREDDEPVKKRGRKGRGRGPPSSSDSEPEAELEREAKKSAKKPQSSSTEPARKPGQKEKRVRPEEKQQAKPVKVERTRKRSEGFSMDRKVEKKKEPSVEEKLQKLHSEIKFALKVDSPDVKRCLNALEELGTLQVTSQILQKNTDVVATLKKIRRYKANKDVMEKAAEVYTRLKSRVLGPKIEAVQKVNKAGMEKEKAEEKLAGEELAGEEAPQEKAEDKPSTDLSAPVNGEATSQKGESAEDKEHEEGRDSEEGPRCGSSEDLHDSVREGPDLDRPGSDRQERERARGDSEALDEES
Chain of UniProt Q96HJ9 (Q96HJ9 whole entry, looked up): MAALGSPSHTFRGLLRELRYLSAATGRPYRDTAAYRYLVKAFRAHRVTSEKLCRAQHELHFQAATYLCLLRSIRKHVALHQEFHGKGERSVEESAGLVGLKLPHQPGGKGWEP
Chain of UniProt P08754 (P08754 whole entry, looked up): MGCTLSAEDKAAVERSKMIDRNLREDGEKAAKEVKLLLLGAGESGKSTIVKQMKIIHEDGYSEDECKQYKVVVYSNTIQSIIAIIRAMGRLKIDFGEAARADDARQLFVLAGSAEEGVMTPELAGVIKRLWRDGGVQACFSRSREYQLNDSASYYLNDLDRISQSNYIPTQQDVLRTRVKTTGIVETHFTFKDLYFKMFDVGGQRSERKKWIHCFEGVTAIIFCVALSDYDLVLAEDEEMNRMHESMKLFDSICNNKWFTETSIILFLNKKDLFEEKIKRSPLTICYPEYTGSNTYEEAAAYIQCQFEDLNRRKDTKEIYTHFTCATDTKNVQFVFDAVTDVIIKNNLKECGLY
Chain of UniProt Q14C86 (Q14C86 whole entry, looked up): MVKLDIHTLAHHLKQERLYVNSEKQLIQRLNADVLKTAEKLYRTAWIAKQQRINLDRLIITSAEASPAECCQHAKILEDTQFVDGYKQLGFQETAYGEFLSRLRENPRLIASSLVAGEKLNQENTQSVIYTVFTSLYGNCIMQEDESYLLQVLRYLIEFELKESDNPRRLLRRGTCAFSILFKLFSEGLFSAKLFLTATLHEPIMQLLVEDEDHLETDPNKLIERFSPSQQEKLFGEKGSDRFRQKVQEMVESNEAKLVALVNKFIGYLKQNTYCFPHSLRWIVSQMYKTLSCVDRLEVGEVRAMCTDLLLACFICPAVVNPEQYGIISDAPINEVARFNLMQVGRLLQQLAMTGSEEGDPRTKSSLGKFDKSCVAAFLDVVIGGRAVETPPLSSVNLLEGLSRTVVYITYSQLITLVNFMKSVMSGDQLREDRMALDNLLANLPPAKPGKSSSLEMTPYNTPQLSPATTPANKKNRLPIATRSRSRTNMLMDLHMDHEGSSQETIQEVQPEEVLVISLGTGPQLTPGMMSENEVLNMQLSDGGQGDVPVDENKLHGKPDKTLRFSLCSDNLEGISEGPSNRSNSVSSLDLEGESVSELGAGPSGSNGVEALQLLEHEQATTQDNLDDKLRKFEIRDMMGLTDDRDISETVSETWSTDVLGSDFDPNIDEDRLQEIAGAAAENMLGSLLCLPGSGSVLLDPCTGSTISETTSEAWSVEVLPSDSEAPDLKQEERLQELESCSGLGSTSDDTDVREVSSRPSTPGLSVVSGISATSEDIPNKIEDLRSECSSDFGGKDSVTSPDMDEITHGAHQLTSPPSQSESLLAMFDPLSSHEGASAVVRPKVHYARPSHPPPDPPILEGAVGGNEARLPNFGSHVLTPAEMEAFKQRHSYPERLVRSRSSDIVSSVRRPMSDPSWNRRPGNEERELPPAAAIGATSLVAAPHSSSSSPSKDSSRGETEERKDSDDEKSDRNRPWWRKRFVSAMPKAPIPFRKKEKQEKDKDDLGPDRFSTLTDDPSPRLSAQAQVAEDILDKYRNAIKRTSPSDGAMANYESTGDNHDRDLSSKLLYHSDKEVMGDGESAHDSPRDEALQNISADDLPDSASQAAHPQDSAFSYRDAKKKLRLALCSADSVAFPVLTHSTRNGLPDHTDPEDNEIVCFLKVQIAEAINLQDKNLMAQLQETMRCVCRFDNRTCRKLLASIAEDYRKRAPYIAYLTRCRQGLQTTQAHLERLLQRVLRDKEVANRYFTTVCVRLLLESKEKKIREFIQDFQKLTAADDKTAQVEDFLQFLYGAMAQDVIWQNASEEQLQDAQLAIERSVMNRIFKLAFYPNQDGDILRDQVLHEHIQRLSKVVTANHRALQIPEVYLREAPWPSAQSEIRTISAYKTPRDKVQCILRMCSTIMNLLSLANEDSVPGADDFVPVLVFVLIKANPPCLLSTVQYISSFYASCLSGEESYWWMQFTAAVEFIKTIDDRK
Chain of UniProt P06865 (P06865 whole entry, looked up): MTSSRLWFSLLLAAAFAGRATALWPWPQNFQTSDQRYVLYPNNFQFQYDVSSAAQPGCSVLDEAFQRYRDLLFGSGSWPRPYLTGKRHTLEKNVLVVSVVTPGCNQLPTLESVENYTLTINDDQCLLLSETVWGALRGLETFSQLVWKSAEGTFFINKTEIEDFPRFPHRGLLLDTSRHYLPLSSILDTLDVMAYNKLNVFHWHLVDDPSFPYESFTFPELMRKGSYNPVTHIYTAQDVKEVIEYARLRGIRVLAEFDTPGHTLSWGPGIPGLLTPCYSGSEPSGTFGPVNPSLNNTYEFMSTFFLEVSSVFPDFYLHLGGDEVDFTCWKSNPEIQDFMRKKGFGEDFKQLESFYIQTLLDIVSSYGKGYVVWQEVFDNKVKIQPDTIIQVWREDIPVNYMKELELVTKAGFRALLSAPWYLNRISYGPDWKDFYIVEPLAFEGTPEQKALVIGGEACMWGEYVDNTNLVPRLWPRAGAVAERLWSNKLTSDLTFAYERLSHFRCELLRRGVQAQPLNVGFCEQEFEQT
Chain of UniProt Q86UL3 (Q86UL3 whole entry, looked up): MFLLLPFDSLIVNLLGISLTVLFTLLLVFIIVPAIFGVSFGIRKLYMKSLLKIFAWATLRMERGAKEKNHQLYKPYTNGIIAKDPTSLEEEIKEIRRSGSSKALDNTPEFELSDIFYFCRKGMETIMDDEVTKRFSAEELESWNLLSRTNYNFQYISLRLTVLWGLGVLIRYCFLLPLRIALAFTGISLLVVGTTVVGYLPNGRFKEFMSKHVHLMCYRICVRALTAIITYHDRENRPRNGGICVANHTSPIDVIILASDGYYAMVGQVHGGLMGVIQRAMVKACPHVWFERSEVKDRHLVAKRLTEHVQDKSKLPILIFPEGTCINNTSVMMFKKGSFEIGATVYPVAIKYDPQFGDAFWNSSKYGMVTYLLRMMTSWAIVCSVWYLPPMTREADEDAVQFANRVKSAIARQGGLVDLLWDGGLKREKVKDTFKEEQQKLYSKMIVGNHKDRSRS
Chain of UniProt Q16774 (Q16774 whole entry, looked up): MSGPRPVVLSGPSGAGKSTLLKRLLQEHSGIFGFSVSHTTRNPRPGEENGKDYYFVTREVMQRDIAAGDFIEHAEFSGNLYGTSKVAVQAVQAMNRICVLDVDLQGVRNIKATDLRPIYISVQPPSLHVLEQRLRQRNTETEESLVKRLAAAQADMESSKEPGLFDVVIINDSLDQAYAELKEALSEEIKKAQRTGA

Target | log2 fold change (IRAK-1-4 Inhibitor I) | log2 fold change (ibrutinib) | log2 fold change [1] | log2 fold change (ralimetinib) | log2 fold change [2] | log2 fold change [3] | log2 fold change [4] | log2 fold change (pinometostat) | log2 fold change [5] | log2 fold change [6]
GUK1 isoform 2 (UniProt Q16774) | -0.076 | -0.033 | -0.162 | 0.038 | -0.234 | -0.033 | 0.167 | -0.037 | -0.074 | 0.092
HRC (UniProt P23327) | 0.002 | 0.003 | 0.041 | -0.039 | 0.132 | 0.074 | 0.011 | 0.019 | 0.011 | -0.033
GABARAPL2 (UniProt P60520) | 0.107 | -0.018 | -0.076 | 0.008 | -0.028 | -0.269 (active) | -0.007 | -0.103 | 0.016 | -0.015
GDPD1 (UniProt Q8N9F7) | 0.02 | -0.03 | 0.044 | 0.066 | -0.03 | 0.04 | 0.03 | -0.027 | -0.005 | -0.015
FYB1 isoform 3 (UniProt O15117) | 0.009 | -0.012 | -0.193 | 0.308 | 0.06 | -0.069 | 0.226 | 0.002 | -0.075 | 0.129
GLUL (UniProt P15104) | 0.054 | 0.009 | -0.049 | -0.02 | 0.018 | 0.058 | -0.013 | -0.021 | 0.105 | -0.058
FASTKD1 (UniProt Q53R41) | 0.016 | -0.186 | -0.043 | 0.013 | -0.316 | -0.047 | 0.116 | 0.038 | -0.345 | 0.2
GNAI3 (UniProt P08754) | -0.007 | 0.083 | 0.027 | 0.066 | 0.083 | 0.006 | -0.03 | 0.024 | 0.02 | 0.038
GALNT1 (UniProt Q10472) | -0.106 | 0.023 | -0.002 | 0.101 | 0.018 | 0.048 | -0.141 | -0.025 | -0.001 | 0.021
HEATR5B (UniProt Q9P2D3) | -0.002 | 0.017 | 0.014 | 0.04 | -0.021 | -0.063 | 0.023 | 0.008 | 0.022 | 0.01
GPX4 (UniProt P36969) | -0.026 | 0.065 | -0.005 | 0.01 | 0.003 | 0.099 | -0.462 (active) | -0.078 | 0.002 | 0.02
HNRNPUL1 (UniProt Q9BUJ2) | -0.055 | 0 | -0.072 | 0.005 | 0.027 | 0.007 | 0.035 | 0.01 | 0.014 | -0.096
HECTD1 (UniProt Q9ULT8) | -0.076 | -0.027 | 0.001 | 0.054 | -0.048 | -0.091 | 0.141 | 0.079 | 0.026 | -0.158
GLA (UniProt P06280) | 0.034 | 0.026 | -0.031 | -0.05 | -0.052 | -0.199 | 0.015 | 0.02 | 0.052 | -0.051
HIST2H2BF isoform 2 (UniProt Q5QNW6) | -0.165 | 0.148 | -0.054 | 0.162 | 0 | -0.047 | 0.226 | 0.422 | 0.002 | 0.601
GALC (UniProt P54803) | 0.053 | 0.017 | 0.016 | -0.012 | 0.041 | -0.122 | 0.05 | 0.067 | 0.035 | -0.003
HEXA (UniProt P06865) | 0.013 | 0.004 | 0.018 | -0.062 | 0.024 | -0.179 | 0.032 | -0.043 | -0.003 | -0.05
HDGFL2 (UniProt Q7Z4V5) | 0.01 | -0.039 | 0.011 | -0.019 | 0.041 | -0.017 | -0.022 | -0.051 | 0.029 | -0.709 (active)
FMC1 (UniProt Q96HJ9) | -0.06 | 0.008 | 0.066 | -0.098 | -0.006 | 0.01 | 0.125 | 0.047 | -0.041 | 0.02
HP1BP3 (UniProt Q5SSJ5) | -0.097 | 0.003 | 0.051 | 0.089 | -0.013 | -0.031 | 0.063 | 0.092 | -0.139 | -0.387 (active)
HADHA (UniProt P40939) | -0.001 | 0.175 | -0.358 | 0.058 | -0.132 | 0.43 | -0.116 | -0.064 | -0.125 | 0.054
GTF3C5 isoform 3 (UniProt Q9Y5Q8) | -0.028 | 0.046 | 0.047 | 0.01 | -0.025 | -0.293 | 0.083 | 0.109 | 0.147 | -0.171
GNS (UniProt P15586) | 0.023 | -0.011 | 0.011 | -0.04 | 0.065 | -0.079 | 0.025 | -0.025 | -0.017 | -0.01
FARS2 (UniProt O95363) | 0 | -0.038 | -0.05 | -0.004 | -0.028 | -0.182 | -0.001 | 0.002 | -0.003 | -0.018
HMOX2 (UniProt P30519) | -0.061 | -0.035 | -0.092 | 0.081 | 0.031 | 0.08 | 0.028 | 0 | -0.016 | 0.012
HDDC2 (UniProt Q7Z4H3) | 0.04 | 0 | 0.052 | 0.085 | 0.003 | 0.074 | 0 | -0.076 | -0.006 | -0.007
GSTO1 (UniProt P78417) | 0.073 | -0.029 | 0.006 | 0.021 | -0.029 | 0.066 | -0.045 | -0.047 | 0.021 | 0.021
GPAT4 (UniProt Q86UL3) | -0.144 | -0.081 | 0.044 | -0.058 | -0.09 | 0.145 | 0.007 | -0.029 | -0.015 | 0.047
GSTT1 (UniProt P30711) | -0.054 | 0.007 | 0.009 | -0.079 | -0.079 | 0.076 | -0.005 | -0.124 | 0.139 | 0.157
GAPVD1 isoform 6 (UniProt Q14C86) | -0.044 | -0.087 | 0.005 | 0.056 | -0.111 | -0.278 (active) | 0.037 | 0.094 | 0.003 | -0.003
